From ChEMBL document CHEMBL1961873, “Compounds: GSK PKIS; Assays: Nanosyn kinase panel” (2012)
Several values for one entry are separate records, joined by “and”; a condition that tells them apart may be missing. Equal entries are not always repeated.

Columns and labels:
[1] = biological target: Rho-associated protein kinase 1 (Homo sapiens) (UniProt Q13464); conditions: at 1 µM;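 note: reported values are mean percent inhibition of ROCK1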
[2] = biological target: Rho-associated protein kinase 2 (Homo sapiens) (UniProt O75116); conditions: at 0.1 µM
[3] = biological target: Rho-associated protein kinase 2 (Homo sapiens) (UniProt O75116); conditions: at 1 µM
[4] = biological target: Ribosomal protein S6 kinase alpha-1 (Homo sapiens) (UniProt Q15418); conditions: at 0.1 µM
[5] = biological target: Ribosomal protein S6 kinase alpha-1 (Homo sapiens) (UniProt Q15418); conditions: at 1 µM
[6] = biological target: Ribosomal protein S6 kinase alpha-3 (Homo sapiens) (UniProt P51812); conditions: at 0.1 µM
[7] = biological target: Ribosomal protein S6 kinase alpha-3 (Homo sapiens) (UniProt P51812); conditions: at 1 µM
[8] = biological target: Ribosomal protein S6 kinase alpha-2 (Homo sapiens) (UniProt Q15349); conditions: at 0.1 µM
[9] = biological target: Ribosomal protein S6 kinase alpha-2 (Homo sapiens) (UniProt Q15349); conditions: at 1 µM
[10] = biological target: Ribosomal protein S6 kinase alpha-6 (Homo sapiens) (UniProt Q9UK32); conditions: at 0.1 µM;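 note: reported value is the mean inhibition of RSK4, from the GSK PKIS kinase inhibitor screen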
Chain of Ribosomal protein S6 kinase alpha-6 (Homo sapiens) (Q9UK32 whole entry): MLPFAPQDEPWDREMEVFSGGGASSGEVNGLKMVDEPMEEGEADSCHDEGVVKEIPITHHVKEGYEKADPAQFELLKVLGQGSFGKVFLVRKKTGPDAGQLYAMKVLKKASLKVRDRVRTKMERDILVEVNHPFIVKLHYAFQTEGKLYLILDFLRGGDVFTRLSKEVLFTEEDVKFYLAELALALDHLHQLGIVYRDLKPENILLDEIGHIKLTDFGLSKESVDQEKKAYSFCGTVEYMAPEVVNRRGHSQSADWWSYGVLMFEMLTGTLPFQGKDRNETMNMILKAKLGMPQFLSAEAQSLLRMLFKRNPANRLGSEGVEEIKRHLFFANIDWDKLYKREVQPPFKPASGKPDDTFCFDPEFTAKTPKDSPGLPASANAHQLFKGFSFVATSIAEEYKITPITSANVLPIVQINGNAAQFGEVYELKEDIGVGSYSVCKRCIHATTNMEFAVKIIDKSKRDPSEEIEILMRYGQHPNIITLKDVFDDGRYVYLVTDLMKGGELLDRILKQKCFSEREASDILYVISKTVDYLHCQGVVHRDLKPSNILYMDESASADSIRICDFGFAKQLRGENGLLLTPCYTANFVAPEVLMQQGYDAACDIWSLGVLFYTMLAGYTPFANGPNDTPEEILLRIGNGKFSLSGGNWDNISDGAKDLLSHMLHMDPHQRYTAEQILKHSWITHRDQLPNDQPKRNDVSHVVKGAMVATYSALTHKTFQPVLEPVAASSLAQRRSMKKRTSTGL

Chain of Ribosomal protein S6 kinase alpha-1 (Homo sapiens) (Q15418 whole entry): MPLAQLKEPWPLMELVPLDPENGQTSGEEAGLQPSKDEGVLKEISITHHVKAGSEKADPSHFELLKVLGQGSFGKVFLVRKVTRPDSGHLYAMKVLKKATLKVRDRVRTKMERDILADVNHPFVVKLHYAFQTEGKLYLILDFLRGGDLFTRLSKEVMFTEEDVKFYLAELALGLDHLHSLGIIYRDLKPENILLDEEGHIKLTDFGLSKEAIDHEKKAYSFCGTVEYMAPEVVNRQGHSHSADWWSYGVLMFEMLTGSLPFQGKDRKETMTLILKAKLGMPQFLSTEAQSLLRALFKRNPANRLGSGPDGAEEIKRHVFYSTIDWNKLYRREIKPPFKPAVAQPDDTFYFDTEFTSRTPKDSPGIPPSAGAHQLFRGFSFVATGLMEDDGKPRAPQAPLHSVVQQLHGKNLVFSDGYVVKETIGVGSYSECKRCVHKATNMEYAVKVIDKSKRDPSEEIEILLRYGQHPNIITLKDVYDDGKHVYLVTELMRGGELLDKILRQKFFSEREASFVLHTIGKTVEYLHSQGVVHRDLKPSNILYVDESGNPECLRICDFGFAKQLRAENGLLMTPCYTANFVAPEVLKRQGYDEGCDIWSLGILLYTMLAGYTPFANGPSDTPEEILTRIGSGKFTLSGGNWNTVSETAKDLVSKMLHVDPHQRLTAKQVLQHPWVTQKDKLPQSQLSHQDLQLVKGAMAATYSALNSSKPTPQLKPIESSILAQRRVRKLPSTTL
Chain of Ribosomal protein S6 kinase alpha-3 (Homo sapiens) (P51812 whole entry): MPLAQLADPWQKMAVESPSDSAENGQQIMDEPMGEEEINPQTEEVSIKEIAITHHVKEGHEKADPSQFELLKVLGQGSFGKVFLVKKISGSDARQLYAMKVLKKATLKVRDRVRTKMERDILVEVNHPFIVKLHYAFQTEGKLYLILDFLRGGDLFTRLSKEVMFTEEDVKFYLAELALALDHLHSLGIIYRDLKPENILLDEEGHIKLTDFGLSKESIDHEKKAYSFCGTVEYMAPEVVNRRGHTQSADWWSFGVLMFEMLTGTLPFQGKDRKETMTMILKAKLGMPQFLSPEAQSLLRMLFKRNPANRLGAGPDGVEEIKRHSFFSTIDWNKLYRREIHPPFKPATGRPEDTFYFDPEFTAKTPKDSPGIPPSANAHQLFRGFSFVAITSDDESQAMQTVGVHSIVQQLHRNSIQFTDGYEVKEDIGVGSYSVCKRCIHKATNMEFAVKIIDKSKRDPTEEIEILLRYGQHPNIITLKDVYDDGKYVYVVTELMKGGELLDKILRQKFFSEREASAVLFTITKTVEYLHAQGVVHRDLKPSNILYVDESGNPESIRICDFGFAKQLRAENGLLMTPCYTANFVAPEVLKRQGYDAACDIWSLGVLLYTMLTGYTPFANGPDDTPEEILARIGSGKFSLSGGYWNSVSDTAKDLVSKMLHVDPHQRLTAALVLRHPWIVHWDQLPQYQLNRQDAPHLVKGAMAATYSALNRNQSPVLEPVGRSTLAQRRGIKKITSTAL
Chain of Rho-associated protein kinase 1 (Homo sapiens) (Q13464 2-1354 limits assumed): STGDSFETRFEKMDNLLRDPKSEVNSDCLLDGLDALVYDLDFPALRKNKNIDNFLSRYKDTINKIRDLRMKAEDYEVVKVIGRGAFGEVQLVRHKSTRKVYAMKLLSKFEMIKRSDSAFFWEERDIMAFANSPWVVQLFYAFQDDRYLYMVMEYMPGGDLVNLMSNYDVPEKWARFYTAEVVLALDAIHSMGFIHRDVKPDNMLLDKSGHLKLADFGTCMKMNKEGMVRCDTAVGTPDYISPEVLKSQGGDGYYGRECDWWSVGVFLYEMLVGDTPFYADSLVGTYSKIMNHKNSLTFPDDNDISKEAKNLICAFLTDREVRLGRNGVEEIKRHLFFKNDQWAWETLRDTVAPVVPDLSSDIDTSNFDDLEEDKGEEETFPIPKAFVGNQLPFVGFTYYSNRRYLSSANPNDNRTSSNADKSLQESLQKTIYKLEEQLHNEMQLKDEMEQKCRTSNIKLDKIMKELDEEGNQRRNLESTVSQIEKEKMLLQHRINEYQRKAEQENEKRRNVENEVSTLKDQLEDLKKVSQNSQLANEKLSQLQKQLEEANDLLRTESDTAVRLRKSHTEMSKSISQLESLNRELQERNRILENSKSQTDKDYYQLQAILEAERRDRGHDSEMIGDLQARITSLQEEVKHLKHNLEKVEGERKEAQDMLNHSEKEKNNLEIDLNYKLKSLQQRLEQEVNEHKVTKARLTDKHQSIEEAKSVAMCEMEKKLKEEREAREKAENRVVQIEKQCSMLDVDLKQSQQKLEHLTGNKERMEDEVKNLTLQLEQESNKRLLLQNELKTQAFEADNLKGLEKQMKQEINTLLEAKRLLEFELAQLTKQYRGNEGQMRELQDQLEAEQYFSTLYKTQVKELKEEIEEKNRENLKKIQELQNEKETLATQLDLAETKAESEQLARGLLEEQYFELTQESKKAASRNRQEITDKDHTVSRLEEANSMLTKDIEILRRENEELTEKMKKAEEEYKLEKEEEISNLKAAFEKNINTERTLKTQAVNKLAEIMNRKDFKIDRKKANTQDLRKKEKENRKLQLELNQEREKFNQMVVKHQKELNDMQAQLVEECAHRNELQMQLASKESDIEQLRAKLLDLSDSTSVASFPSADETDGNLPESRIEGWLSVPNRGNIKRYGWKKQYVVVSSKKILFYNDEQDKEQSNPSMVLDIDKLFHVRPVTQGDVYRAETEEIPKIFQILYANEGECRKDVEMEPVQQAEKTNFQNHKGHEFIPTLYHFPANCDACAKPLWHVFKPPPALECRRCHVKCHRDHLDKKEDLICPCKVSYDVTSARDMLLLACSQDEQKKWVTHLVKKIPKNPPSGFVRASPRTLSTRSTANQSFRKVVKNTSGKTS
Chain of Rho-associated protein kinase 2 (Homo sapiens) (O75116 whole entry, looked up): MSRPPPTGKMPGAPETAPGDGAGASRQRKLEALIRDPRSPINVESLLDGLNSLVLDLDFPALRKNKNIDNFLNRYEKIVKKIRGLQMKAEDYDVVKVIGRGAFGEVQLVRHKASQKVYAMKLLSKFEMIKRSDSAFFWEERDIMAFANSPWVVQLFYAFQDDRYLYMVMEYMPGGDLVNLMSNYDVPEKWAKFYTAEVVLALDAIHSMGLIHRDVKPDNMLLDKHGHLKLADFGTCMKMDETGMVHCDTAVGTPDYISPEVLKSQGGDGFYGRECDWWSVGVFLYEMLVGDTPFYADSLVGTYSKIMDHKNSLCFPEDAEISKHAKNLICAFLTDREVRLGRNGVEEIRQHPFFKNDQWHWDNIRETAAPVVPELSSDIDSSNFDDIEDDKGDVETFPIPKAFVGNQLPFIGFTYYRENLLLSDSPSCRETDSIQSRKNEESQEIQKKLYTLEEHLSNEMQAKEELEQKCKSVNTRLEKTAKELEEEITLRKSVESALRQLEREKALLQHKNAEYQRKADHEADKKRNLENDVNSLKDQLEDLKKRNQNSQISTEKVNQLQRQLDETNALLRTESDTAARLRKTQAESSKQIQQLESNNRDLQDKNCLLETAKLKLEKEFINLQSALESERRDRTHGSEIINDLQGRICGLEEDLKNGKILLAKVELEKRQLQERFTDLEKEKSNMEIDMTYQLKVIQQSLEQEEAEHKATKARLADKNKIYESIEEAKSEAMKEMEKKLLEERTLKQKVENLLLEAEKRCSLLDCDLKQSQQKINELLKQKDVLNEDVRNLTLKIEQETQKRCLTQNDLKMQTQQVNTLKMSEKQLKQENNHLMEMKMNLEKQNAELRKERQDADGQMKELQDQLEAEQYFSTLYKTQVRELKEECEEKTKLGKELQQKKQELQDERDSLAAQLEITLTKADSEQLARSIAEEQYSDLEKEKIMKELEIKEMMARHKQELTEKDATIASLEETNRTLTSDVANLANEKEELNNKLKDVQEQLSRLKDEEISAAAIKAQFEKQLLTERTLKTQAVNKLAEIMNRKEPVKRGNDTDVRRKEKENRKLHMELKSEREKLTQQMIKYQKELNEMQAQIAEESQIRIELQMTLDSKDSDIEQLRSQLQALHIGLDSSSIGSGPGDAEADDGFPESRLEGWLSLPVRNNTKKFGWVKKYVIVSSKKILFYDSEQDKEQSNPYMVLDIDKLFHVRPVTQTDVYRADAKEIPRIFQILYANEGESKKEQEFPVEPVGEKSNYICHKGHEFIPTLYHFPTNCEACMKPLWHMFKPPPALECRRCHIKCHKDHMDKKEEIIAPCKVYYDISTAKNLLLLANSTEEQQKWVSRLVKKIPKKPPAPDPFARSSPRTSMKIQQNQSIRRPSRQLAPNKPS

| SMILES | inhibition [1] | inhibition [2] | inhibition [3] | inhibition [4] | inhibition [5] | inhibition [6] | inhibition [7] | inhibition [8] | inhibition [9] | inhibition [10] |
| --- | --- | --- | --- | --- | --- | --- | --- | --- | --- | --- |
| CNC(=O)c1sc(-n2cnc3cc(OC)c(OC)cc32)cc1OCc1ccccc1C(F)(F)F | 0.26% | 2.94% | 1.36% | 1.1% | 2.58% | 1.77% | 3.02% | 2.72% | 2.3% | 0.81% |
| COc1cc2c(cc1Nc1nc(Nc3cccc(F)c3C(N)=O)c3cc[nH]c3n1)N(C(=O)CN1CCN(C(C)C)CC1)CC2 | 0.34% | 0.62% | 2.82% | 4.37% | 20.1% | 2.2% | 10.3% | 1.68% | 2.89% | 3.57% |
| O=C(O[C@H]1CN[C@H](C#Cc2cc3ncnc(Nc4ccc5c(cnn5Cc5ccccc5)c4)c3s2)C1)N1CCOCC1 | -2.07% | -1.02% | -1.36% | -1.77% | -0.14% | 0.74% | 1.52% | -0.5% | -1.02% | -1.39% |
| CN1CCC(C(=O)Nc2n[nH]c3nc(-c4ccc(O)cc4)c(Br)cc23)CC1 | 2.13% and -0.83% | 3.65% and -0.14% | 7.61% and 0.92% | 2.66% and 0.77% | 5.58% and 0.84% | 2.78% and 0.04% | 6.6% and 1.92% | 3.56% and 2.99% | 7.9% and 6.17% | 2.77% and 0.98% |
| CS(=O)(=O)CCNCc1ccc(-c2ccc3ncnc(Nc4ccc(OCc5ccccc5)cc4)c3c2)o1 | 1.69% | 2.02% | 2.23% | 2.15% | 3.81% | 2.27% | 2.78% | 3.11% | 4.28% | 2.96% |
| c1cnn2ncc(-c3ccnc(NCCCN4CCOCC4)n3)c2c1 | 4.7% | 4.49% | 4.16% | 1.74% | 4.45% | 0.98% | 2.86% | 1.93% | 3.97% | -0.14% |
| COc1cc(N2CCN(C(C)C)CC2)ccc1Nc1nc(Nc2cccc3ncccc23)c2cc[nH]c2n1 | 0.37% | 0.02% | 0.45% | 0.19% | 3.05% | 1.66% | 5.2% | 1.37% | 3.33% | 0.58% |
| O=C(Nc1n[nH]c2nnc(-c3cccnc3)cc12)C1CC1 | 1.3% | 0.06% | 0.61% | 0.83% | 0.39% | 0.41% | 0.86% | 0.73% | 1.89% | 0.32% |
| CCN1CCC(C(=O)Nc2n[nH]c3nnc(-c4cccc(F)c4F)cc23)CC1 | -0.9% | 0.68% | -0.77% | 0.15% | 0.28% | 1.06% | 2.16% | -0.71% | 1.38% | 0.8% |
| COc1c(C(N)=O)cc(-c2ccc(Cl)cc2)cc1-c1ccc(S(N)(=O)=O)cc1 | 3.19% | 2.99% | 5.06% | 1.96% | 2.12% | 1.72% | 2.53% | 2.4% | 2.98% | 2.25% |
| N#Cc1cccc(Nc2ncc(-c3ccccc3)o2)c1 | 0.71% | 2% | 6.5% | 0.19% | 3.79% | 0.02% | 1.64% | 1.14% | 1.32% | -0.19% |
| CCS(=O)(=O)c1ccc(OC)c(Nc2ncc(-c3cccc(C(C)=O)c3)o2)c1 | 2.14% | 1.98% | 6.73% | 2.43% | 5.75% | 1.27% | 3.54% | 0.6% | 3.67% | 1% |
| CC(C)c1ccc(-c2cc(-c3c[nH]nc3-c3ccccn3)ccn2)cc1 | 1.96% | 0.45% | 1.63% | -0.37% | 1.19% | -0.1% | 0.24% | 1.17% | 1.83% | 0.05% |
| CCn1c(-c2nonc2N)nc2cncc(C(=O)NCCNC)c21 | 91.6% | 80.6% | 90.4% | 62.3% | 88.3% | 54.5% | 78.7% | 25.4% | 73.8% | 9.72% |
| Cc1ccc(-c2cc3c(NC(=O)C4CC4)ncnc3o2)cc1 | 2.27% | 2.81% | 1.43% | 2.52% | 4.28% | 1.27% | 2.17% | 2.35% | 2.3% | 0.9% |
| COC(=O)Nc1nc2ccc(Oc3ccc(NC(=O)Nc4cc(C(F)(F)F)ccc4F)cc3)cc2s1 | 1.94% | 0.66% | 1.17% | 1.59% | 2.46% | 0.8% | 2.83% | 3.19% | 13.1% | 0.36% |

| SMILES | inhibition [1] | inhibition [2] | inhibition [3] | inhibition [4] | inhibition [5] | inhibition [6] | inhibition [7] | inhibition [8] | inhibition [9] | inhibition [10] |
| --- | --- | --- | --- | --- | --- | --- | --- | --- | --- | --- |
| CS(=O)(=O)Nc1ccc(-c2cc(-c3ccccc3)cc(C(N)=O)c2N)cc1 | 1.71% | 0.41% | 1.85% | -1.14% | 0.41% | -0.7% | 0.45% | -1.55% | 0.47% | -1.16% |
| CN(c1ccc(NC(=O)NCCN2CCOCC2)cc1)c1ccnc(Nc2ccc(CS(C)(=O)=O)cc2)n1 | 8.01% | 4.87% | 18.1% | 1.1% | 3.56% | 2.14% | 2.69% | 1.38% | 2.28% | 1.79% |
| OCCCNc1nccc(-c2c(-c3ccc(F)cc3)nn3cc(C(F)(F)F)ccc23)n1 | 2.58% | 2.07% | 2.72% | 1.23% | 2.41% | 0.38% | 1.08% | 1.69% | 2.43% | 0.24% |
| c1ccc(-c2n[nH]cc2-c2ccnc(-c3ccc(OCCn4ccnc4)cc3)c2)nc1 | 5.6% | 5.64% | 7.73% | 0.66% | 4.31% | 0.64% | 3.85% | 1.32% | 1.36% | 0.75% |
| COC(=O)Nc1nc2cc(Oc3ccc(NC(=O)Nc4ccccc4)cc3)ccc2[nH]1 | 6.47% | 8.68% | 17.2% | 1.66% | 4.06% | 2.3% | 3.56% | 1.67% | 1.89% | 1.27% |
| O=C(O[C@H]1CN[C@H](C#Cc2cc3ncnc(Nc4ccc(OCc5cccc(F)c5)c(Cl)c4)c3s2)C1)N1CCOCC1 | 1.71% | 4.15% | 8.38% | 1.45% | 6.91% | 1.55% | 5.86% | 2.72% | 3.4% | 2.22% |
| Fc1cccc(COc2ccc(Nc3ncncc3C#Cc3ccccc3)cc2Cl)c1 | 1.47% | 3.76% | 7.12% | 3.37% | 6.51% | 1.92% | 4.01% | 3.21% | 2.81% | 1.21% |
| COc1ccc2ncn(-c3cc(O[C@H](C)c4ccccc4C(F)(F)F)c(C(N)=O)s3)c2c1 | 0.18% | -0.01% | -0.4% | 0.85% | 3.85% | 1.38% | 6.99% | 0.69% | 2.5% | 1.31% |
| NC(=O)c1ccc2c(-c3ccnc(NCCCO)n3)c(-c3ccc(F)cc3)nn2c1 | 1.92% | 3.55% | 5.31% | 3.69% | 1.7% | 0.96% | 1.23% | 2.66% | 3.1% | 2.24% |
| CNC(=O)c1ncccc1Nc1nc(Nc2cc3c(cc2OC)CCCN3C(=O)CN(C)C)nc2[nH]ccc12 | 8.73% | 3.75% | 8.67% | 5.58% | 25.8% | 2.99% | 14.5% | 3.13% | 7.32% | 3.92% |
| CS(=O)(=O)Nc1ccc(-c2ccc3c(NC(=O)C4CC4)n[nH]c3c2)cc1 | 1.98% | 0.25% | -0.32% | 1.25% | 1.36% | 0.62% | 0.96% | 0.73% | 3.79% | 1.37% |
| O=C(O[C@H]1CN[C@H](C#Cc2cc3ncnc(Nc4ccc5c(ccn5Cc5cc(F)ccc5F)c4)c3s2)C1)N1CCOCC1 | 3.4% | 2.86% | 5.23% | 1.53% | 1.62% | 0.96% | 0.89% | 3.56% | 2.57% | 1.53% |
| Nc1nccc(-c2c(-c3ccc(F)cc3)ncn2C2CCNCC2)n1 | 0.03% and 1.75% | -3.31% and 1.51% | -3.28% and 1.52% | -1.25% and 0.52% | 1.83% and 2.8% | -1.12% and 0.34% | 0.29% and 1.05% | -1.68% and 0.37% | 0.91% and 1.92% | -2.38% and 0.34% |
| COc1cccc(Nc2nccc(-c3cnn4ncccc34)n2)c1 | 6.3% | 2.21% | 15.4% | 0.64% | 4.33% | -0.39% | 2.48% | -0.61% | 2.4% | -1.37% |
| CC1=C(C(=O)Nc2ccc3[nH]ncc3c2)C(c2ccc(F)cc2)N=C(c2ccc(C(F)(F)F)nc2)N1 (stereo not given) | 73.2% | 35.7% | 75% | 0.61% | 4.49% | -0.02% | 2.71% | 1.05% | 3.76% | 0.55% |
